Source: ChEMBL document CHEMBL3988442, “University of Dundee, Small-Polar-MMV Screening Library” (2021)
For some of these results: Entries with a potency or affinity are not part of this list.

Legend:
Parameters in all cases: scale not given: direction of the effect not stated beside the values
[1] = target: Protein translocase subunit SecA (Escherichia coli (strain K12)) (UniProt P10408); assay: Assay to Identify E. coli SecA ATPase Inhibitors; type: functional; details: 30 µM
[2] = target: T1, Ubiquitin-activating enzyme e1, putative (Leishmania donovani (strain BPK282A1)) (UniProt E9BSI1); assay: Leishmania donovani Ubiquitin Activating Enzyme (LdE1); type: functional; details: 30 µM
T1 sequence (whole entry): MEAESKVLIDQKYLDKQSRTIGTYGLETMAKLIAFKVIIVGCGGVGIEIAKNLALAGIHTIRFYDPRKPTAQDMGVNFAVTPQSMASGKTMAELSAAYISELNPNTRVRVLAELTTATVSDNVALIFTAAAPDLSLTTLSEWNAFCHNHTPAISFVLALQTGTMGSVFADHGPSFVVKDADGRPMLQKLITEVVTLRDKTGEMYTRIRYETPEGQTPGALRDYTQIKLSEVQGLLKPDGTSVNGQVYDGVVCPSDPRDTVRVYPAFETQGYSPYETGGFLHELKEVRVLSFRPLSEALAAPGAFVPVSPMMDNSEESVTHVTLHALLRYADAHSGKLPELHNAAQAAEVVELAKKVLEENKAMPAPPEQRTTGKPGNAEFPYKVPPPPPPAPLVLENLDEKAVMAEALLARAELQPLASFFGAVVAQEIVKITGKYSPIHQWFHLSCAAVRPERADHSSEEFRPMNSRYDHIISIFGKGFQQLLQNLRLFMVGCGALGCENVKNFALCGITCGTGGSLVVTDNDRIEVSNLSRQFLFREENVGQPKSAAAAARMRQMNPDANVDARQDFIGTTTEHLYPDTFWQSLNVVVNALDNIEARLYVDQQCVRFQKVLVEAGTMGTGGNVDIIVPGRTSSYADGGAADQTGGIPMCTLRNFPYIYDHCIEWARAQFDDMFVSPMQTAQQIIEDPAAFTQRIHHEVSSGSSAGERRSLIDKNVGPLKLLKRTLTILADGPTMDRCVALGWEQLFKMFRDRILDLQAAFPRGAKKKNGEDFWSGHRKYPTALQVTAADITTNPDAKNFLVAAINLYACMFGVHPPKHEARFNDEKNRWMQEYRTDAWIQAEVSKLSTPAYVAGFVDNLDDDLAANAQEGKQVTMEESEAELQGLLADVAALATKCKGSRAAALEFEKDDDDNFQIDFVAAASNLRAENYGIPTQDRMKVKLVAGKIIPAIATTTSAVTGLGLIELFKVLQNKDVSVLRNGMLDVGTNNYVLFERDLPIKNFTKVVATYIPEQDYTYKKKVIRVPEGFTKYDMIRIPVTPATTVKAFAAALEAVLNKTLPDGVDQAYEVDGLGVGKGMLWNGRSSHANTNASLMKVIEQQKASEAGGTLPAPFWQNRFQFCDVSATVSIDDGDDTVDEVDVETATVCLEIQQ

[3] = target: AMP-activated protein kinase, AMPK (Homo sapiens) (UniProt P54646+O43741+P54619+Q9UGJ0+Q9Y478+Q13131+Q9UGI9); assay: AMP-dependent Kinase enzyme assay. An in vitro enzyme assay that detects ADP turnover that is directly proportional to AMPK activity. This uses naive AMPK that is activated during the assay with MK-8722; type: functional; details: 30 µM
[4] = target: Sialic acid-binding Ig-like lectin 9 (Homo sapiens) (UniProt Q9Y336); assay: Hs-Siglec9 ALPHAscreen SOP 20170721; details: 10 µM
Sialic acid-binding Ig-like lectin 9 (Homo sapiens), sequence (Q9Y336 whole entry): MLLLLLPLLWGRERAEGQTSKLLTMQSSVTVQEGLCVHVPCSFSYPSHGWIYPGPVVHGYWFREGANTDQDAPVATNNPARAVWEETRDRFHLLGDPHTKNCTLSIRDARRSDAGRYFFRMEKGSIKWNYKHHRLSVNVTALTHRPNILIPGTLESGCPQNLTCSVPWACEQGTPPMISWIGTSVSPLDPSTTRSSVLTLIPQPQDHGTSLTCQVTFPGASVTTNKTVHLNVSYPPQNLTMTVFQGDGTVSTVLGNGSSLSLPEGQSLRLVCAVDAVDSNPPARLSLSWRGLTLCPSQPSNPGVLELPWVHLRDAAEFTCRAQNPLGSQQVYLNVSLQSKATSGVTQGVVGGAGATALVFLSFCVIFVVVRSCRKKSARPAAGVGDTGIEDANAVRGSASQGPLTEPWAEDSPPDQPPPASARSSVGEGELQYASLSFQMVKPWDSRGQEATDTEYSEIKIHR

Trypanosoma cruzi = assay: Trypanosoma cruzi phosphomannomutase and mannose-1-phosphate guanylyltransferase assay; type: functional; details: 10 µM
[5] = target: T2, Arginase-2, mitochondrial (Homo sapiens) (UniProt P78540); assay: in vitro enzyme assay to detect the production of urea directly proportional to the activity of Arginase II; type: functional; details: 33.3 µM; further: in the data most compounds retested in dose-response had high values
T2 sequence (whole entry): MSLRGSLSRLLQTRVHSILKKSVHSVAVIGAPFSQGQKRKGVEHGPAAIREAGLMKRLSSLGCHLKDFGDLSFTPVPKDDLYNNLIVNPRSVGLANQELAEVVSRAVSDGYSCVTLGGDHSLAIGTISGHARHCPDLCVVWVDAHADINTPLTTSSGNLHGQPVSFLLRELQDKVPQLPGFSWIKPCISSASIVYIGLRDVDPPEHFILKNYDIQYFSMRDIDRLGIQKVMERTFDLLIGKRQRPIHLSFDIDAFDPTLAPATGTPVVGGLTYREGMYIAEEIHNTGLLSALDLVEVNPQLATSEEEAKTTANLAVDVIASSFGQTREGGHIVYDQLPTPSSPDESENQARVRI

[6] = target: T3, Proteasome subunit beta (Trypanosoma cruzi) (UniProt O96673); assay: Trypanosoma cruzi proteasome chymotrypsin-like activity (TcProtChymo) assay.; further: in the data most compounds retested in dose-response had high values; type: functional; details: 9.37 µM
T3 sequence (whole entry): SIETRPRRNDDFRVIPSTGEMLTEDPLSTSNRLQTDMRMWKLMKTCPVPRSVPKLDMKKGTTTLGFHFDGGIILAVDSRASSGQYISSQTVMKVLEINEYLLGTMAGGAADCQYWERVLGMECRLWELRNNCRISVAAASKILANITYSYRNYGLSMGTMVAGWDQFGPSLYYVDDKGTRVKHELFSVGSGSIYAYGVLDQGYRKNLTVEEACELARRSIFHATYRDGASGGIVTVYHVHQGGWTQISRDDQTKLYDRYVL

Homo sapiens = organism: Homo sapiens; assay: To identify inhibition of the IFN signalling (Jak-Stat) pathway via expression of an eGFP reporter gene under the control of an IFN-stimulated response element (ISRE) containing MxA promoter.; type: functional; details: 30 µM
[7] = target: T4, Tyrosyl-tRNA synthetase, putative (Trypanosoma cruzi (strain CL Brener)) (UniProt Q4DSP6); assay: Trypanosoma cruzi tyrosyl tRNA synthetase (TcYRS) _High Tyrosine SOP; type: functional; details: 30 µM; further: in the data most compounds retested in dose-response had high values
T4 sequence (whole entry): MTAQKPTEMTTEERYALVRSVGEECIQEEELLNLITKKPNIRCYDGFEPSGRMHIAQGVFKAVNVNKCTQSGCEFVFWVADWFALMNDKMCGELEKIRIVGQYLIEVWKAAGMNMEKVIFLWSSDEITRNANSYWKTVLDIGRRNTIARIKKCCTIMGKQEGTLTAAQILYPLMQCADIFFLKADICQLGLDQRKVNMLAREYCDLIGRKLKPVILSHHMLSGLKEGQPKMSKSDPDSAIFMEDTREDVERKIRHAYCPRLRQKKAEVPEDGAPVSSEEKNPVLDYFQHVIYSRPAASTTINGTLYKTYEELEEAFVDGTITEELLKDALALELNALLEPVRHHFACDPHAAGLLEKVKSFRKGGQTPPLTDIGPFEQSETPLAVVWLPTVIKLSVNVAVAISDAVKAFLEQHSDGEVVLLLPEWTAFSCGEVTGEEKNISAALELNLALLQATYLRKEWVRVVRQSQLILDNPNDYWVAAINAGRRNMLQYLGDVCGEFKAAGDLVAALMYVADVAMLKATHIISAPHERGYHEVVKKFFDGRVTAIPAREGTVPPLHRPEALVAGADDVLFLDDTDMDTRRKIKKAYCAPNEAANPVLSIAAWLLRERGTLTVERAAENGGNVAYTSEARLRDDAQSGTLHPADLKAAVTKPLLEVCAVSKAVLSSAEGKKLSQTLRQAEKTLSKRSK

[8] = target: T4, Tyrosyl-tRNA synthetase, putative (Trypanosoma cruzi (strain CL Brener)); assay: Trypanosoma cruzi tyrosyl tRNA synthetase (TcYRS) SOP; type: functional; details: 30 µM
[9] = target: Chromo domain-containing protein 1 (Saccharomyces cerevisiae (strain ATCC 204508 / S288c) (Baker's yeast)) (UniProt P32657); assay: ScCHD-1 Enzyme Inhibition Assay; type: functional; details: 30 µM; further: in the data most compounds retested in dose-response had high values
Chromo domain-containing protein 1 (Saccharomyces cerevisiae (strain ATCC 204508 / S288c) (Baker's yeast)), sequence (P32657 whole entry, the tested form may be a part): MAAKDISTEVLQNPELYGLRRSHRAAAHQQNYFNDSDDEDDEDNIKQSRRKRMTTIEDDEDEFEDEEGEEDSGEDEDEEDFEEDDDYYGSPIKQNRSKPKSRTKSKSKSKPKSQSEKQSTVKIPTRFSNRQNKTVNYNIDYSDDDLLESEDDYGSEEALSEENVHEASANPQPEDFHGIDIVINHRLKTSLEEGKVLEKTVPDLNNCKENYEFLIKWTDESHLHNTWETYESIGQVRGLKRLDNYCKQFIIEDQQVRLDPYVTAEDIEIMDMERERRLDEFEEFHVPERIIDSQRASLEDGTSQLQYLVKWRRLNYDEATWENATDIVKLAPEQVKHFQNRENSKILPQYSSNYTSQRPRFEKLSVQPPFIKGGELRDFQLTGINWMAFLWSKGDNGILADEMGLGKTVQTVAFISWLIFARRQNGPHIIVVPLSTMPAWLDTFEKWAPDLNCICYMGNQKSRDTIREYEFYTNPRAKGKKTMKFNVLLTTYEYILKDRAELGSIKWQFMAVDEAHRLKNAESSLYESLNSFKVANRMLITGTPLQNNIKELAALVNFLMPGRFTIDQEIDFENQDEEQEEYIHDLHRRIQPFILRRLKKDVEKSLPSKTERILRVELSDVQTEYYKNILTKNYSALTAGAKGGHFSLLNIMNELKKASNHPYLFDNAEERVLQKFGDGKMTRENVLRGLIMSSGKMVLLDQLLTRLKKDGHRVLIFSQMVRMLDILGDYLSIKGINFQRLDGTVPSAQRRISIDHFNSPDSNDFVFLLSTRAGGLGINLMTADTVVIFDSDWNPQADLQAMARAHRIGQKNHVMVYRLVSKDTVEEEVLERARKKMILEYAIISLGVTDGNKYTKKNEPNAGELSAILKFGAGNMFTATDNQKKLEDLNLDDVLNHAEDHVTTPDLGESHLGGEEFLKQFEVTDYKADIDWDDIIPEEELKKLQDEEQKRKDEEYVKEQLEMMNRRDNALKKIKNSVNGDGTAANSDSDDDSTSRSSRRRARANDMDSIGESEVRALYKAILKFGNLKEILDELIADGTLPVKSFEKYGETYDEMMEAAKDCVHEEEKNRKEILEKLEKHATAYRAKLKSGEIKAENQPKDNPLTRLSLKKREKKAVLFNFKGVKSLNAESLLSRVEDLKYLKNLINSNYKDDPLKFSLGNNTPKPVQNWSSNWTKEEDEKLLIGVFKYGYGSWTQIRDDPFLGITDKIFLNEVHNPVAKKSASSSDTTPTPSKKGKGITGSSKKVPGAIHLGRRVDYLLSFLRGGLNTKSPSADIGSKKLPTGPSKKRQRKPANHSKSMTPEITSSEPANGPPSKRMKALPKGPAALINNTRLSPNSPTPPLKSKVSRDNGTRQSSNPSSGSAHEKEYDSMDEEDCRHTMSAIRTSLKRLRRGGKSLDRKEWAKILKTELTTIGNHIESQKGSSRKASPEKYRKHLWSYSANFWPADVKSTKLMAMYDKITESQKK

Protein translocase subunit SecA (Escherichia coli (strain K12)), sequence (P10408 whole entry): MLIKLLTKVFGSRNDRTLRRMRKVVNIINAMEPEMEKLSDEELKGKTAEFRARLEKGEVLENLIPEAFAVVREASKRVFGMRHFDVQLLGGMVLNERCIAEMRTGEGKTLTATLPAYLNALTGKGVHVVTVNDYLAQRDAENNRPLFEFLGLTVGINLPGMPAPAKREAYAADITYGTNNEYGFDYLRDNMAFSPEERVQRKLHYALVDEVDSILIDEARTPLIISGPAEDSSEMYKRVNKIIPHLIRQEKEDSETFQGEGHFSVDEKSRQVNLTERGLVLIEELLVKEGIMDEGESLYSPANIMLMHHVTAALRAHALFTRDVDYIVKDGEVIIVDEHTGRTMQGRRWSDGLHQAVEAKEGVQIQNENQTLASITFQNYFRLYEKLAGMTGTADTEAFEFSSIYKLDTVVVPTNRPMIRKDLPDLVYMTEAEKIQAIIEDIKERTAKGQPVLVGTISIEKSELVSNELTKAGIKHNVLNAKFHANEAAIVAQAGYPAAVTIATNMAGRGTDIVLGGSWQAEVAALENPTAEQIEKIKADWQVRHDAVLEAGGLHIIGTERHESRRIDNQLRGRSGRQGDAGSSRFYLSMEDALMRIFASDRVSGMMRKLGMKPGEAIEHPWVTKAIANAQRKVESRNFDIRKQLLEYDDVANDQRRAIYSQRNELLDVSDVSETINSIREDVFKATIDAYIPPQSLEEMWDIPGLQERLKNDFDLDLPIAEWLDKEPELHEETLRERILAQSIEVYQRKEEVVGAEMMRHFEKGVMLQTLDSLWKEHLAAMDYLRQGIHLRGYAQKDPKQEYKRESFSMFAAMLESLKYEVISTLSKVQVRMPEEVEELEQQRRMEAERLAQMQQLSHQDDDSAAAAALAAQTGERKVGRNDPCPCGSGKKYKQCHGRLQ

| Compound | Percent Effect [1] [%] | Percent Effect [2] [%] | Percent Effect [3] [%] | Percent Effect [4] [%] | Percent Effect (Trypanosoma cruzi) [%] | Percent Effect [5] [%] | Percent Effect [6] [%] | Percent Effect (Homo sapiens) [%] | Percent Effect [7] [%] | Percent Effect [8] [%] | Percent Effect [9] [%] |
| --- | --- | --- | --- | --- | --- | --- | --- | --- | --- | --- | --- |
| Cc1cnn(C2CCCN(C(=O)c3cn4cccnc4n3)C2)c1 (stereo not drawn) | -4.17 | 8.11 | -11.5 | 17.1 | 1.04 | -6.01 | 1.62 | 7.34 | 7.39 | 16.1 | -12.7 |
| O=C(c1ccoc1)N1CCCn2cnc(COCC3CC3)c2C1 | -3.46 | 13.5 | 6.15 | -4.88 | 1.07 | 9.24 | 22.1 | 0.302 | 2.16 | 15.4 | -0.464 |
| COc1cc(CNCc2ccnc(N3CCOCC3)c2)cc(Cl)c1OC | -5.46 | 16.2 | -4.43 | 13.4 | 0.0943 | -5.21 | 3.78 | 27.8 | 5.42 | 18.5 | -8.15 |
| CCCNC(=O)Nc1cc2c(cc1SC)OCCO2 | -5.72 | 13.5 | -3.48 | 12.2 | 2.93 | 11.2 | 10.7 | -1.29 | 8.91 | 8.54 | -6.19 |
| CCc1nnc2n1CCN(Cc1ccc(C(=O)N3CCCC3)cc1)C2 | -2.96 | 13.5 | 2.51 | -7.2 | -2.69 | -4.25 | 12.8 | 17.1 | 6.93 | 15.8 | -4.5 |
| COCc1nc(N(C)C)ncc1C(=O)NC(C)C | -5.73 | -1.33 | 4.52 | -0.683 | -3.54 | -2.99 | 4.07 | -5.53 | 2.12 | -2.56 | -0.879 |
| Cc1cnn(CC2CN(CCS(=O)(=O)c3ccccc3)CCO2)c1 (stereo not drawn) | -8.49 | 0 | 0.043 | -0.479 | -2.25 | -0.248 | 5.41 | 12.1 | 5.38 | 1.24 | -5.16 |
| CCS(=O)(=O)NC(C(=O)NC)c1ccc(F)c(F)c1 (stereo not drawn) | -1.19 | 2.7 | -9.93 | 0.659 | 0.195 | 2.92 | 10.7 | -11.3 | 9.9 | 20.7 | -7.3 |
